For 13 sequences, binding signal results are on record in publication PMC8384837, “Expanding the binding specificity for RNA recognition by a PUF domain”.

What all share (experiment): yeast three-hybrid, YBZ-1, SC-Leu-His + 0.5 mM 3-AT, 4 days
What all share (conditions): tags: N-Gal4 AD-HA kept; label: inside an RPR1-promoter hybrid RNA with tandem MS2 sites; ssRNA

The target of one test is PUM1 PUF domain R4-WSR (Homo sapiens, UniProt Q14671 828-1176, N971W;H972S;Q975R). An outline of the steps: (§1)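 Pumilio-1 PUF domain libraries, randomized (NNK) at the three base-contacting residues of each repeat, were co-expressed with matching RNA elements from a centromeric plasmid in strain YBZ-1 (LexA–MS2 coat fusion, HIS3 reporter). Transformants were plated on SC-Leu (input) and SC-Leu-His + 0.5 mM 3-AT (selection) for four days, and repeat regions were PCR-amplified and Illumina-sequenced. The interaction score is the log2 change in variant frequency from input to selection, with pseudocount 1 where absent.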

The target in a further test is PUM1 PUF domain R4-NFS (Homo sapiens, UniProt Q14671 828-1176, H972F;Q975S). An outline of the steps:
as §1

Another test has as its target PUM1 PUF domain R4-CNI (Homo sapiens, UniProt Q14671 828-1176, N971C;H972N;Q975I). An outline of the steps: as §1
In a further test the target is PUM1 PUF domain R1-RVS (Homo sapiens, UniProt Q14671 828-1176, S863R;R864V;Q867S). The procedure, abridged:
as §1

Another test deals with PUM1 PUF domain R1-RGS (Homo sapiens, UniProt Q14671 828-1176, S863R;R864G;Q867S). The procedure, abridged: as §1
For another test, the target named is T1, PUM1 PUF domain R6-FYS (Homo sapiens, UniProt Q14671 828-1176, N1043F;Q1047S).
T1 sequence: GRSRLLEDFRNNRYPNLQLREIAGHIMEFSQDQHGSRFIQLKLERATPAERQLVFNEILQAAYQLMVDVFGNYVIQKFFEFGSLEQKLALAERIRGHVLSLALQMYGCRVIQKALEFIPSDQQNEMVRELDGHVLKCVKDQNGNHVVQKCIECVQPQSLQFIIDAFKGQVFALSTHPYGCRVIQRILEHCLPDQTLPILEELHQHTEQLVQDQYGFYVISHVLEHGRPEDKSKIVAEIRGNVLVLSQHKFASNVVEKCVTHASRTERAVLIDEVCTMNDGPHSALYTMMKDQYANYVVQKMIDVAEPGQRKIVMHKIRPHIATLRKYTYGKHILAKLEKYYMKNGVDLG
The procedure, abridged:
as §1

The target in another test is T2, PUM1 PUF domain R6-GYR (Homo sapiens, UniProt Q14671 828-1176, N1043G;Q1047R).
T2 sequence: T1 sequence with F216G, S220R
The procedure, abridged: as §1

The next test concerns the target PUM1 PUF domain R5-RHG (Homo sapiens, UniProt Q14671 828-1176, C1007R;R1008H;Q1011G). An outline of the steps: as §1
For the next test, the target named is T3, PUM1 PUF domain R6-GFA (Homo sapiens, UniProt Q14671 828-1176, N1043G;Y1044F;Q1047A).
T3 sequence: T1 sequence with F216G, Y217F, S220A
An outline of the steps: as §1

The next test deals with T4, PUM1 PUF domain R6-MYS (Homo sapiens, UniProt Q14671 828-1176, N1043M;Q1047S).
T4 sequence: T1 sequence with F216M
An outline of the steps:
as §1

The target in another test is PUM1 PUF domain R5-PMG (Homo sapiens, UniProt Q14671 828-1176, C1007P;R1008M;Q1011G). An outline of the steps: as §1
The target of another test is PUM1 PUF domain R8-RHE (Homo sapiens, UniProt Q14671 828-1176, N1122R;Y1123H;Q1126E). An outline of the steps: as §1
For another test, the target named is PUM1 PUF domain R1-RRK (Homo sapiens, UniProt Q14671 828-1176, S863R;Q867K). An outline of the steps:
as §1

The target in a further test is PUM1 PUF domain R5-TSR (Homo sapiens, UniProt Q14671 828-1176, C1007T;R1008S;Q1011R). The procedure, abridged:
as §1

Another test has as its target PUM1 PUF domain R5-QQR (Homo sapiens, UniProt Q14671 828-1176, C1007Q;R1008Q;Q1011R). An outline of the steps:
as §1

In another test the target is PUM1 PUF domain R5-RKI (Homo sapiens, UniProt Q14671 828-1176, C1007R;R1008K;Q1011I). An outline of the steps: as §1
Another test concerns the target PUM1 PUF domain R3-RVS (Homo sapiens, UniProt Q14671 828-1176, C935R;R936V;Q939S). The procedure, abridged: as §1
For a further test, the target named is PUM1 PUF domain R3-LSR (Homo sapiens, UniProt Q14671 828-1176, C935L;R936S;Q939R). The procedure, abridged:
as §1

Another test concerns the target PUM1 PUF domain R3-LFA (Homo sapiens, UniProt Q14671 828-1176, C935L;R936F;Q939A). The procedure, abridged:
as §1

In another test the target is PUM1 PUF domain R7-RML (Homo sapiens, UniProt Q14671 828-1176, S1079R;N1080M;E1083L). An outline of the steps: as §1

Changes are numbered by the printed parent chain.

On to “GGCUAGAACUAGUGGAUCCCCCGGCGCCCGGCGGCUCGAGCCCGGGUAAGUGUAUAUAGUCUGCAUGCCGCCGGGCGCCAUGCCUGCAGGUCGACUCUAGAAAACAUG”, for which the binding signal with PUM1 PUF domain R4-WSR was 1.87 log2 enrichment (interaction score); with PUM1 PUF domain R4-NFS, 3.51 log2 enrichment (interaction score).

As to “GGCUAGAACUAGUGGAUCCCCCGGCGCCCGGCGGCUCGAGCCCGGGUAAGUGUACAUAGUCUGCAUGCCGCCGGGCGCCAUGCCUGCAGGUCGACUCUAGAAAACAUG”, the binding signal in the test with PUM1 PUF domain R4-WSR is 2.55 log2 enrichment (interaction score); with PUM1 PUF domain R4-CNI, 3.63 log2 enrichment (interaction score).

As for “GGCUAGAACUAGUGGAUCCCCCGGCGCCCGGCGGCUCGAGCCCGGGUAAGUGUAAAUGGUCUGCAUGCCGCCGGGCGCCAUGCCUGCAGGUCGACUCUAGAAAACAUG”, the binding signal was 1.89 log2 enrichment (interaction score) in the test with PUM1 PUF domain R1-RVS and 0.85 log2 enrichment (interaction score) with PUM1 PUF domain R1-RGS.

In the case of “GGCUAGAACUAGUGGAUCCCCCGGCGCCCGGCGGCUCGAGCCCGGGUAAGUGUAAAUAGUCUGCAUGCCGCCGGGCGCCAUGCCUGCAGGUCGACUCUAGAAAACAUG”, the binding signal is 2.53 log2 enrichment (interaction score) with PUM1 PUF domain R6-FYS; 6.45 log2 enrichment (interaction score) with PUM1 PUF domain R6-GYR; 2.92 log2 enrichment (interaction score) with PUM1 PUF domain R5-RHG; 2.37 log2 enrichment (interaction score) with PUM1 PUF domain R6-GFA; 4.63 log2 enrichment (interaction score) with PUM1 PUF domain R6-MYS; 0.4 log2 enrichment (interaction score) with PUM1 PUF domain R5-PMG. The binding signal with PUM1 PUF domain R8-RHE is 2.1 log2 enrichment (interaction score).

For the sequence “GGCUAGAACUAGUGGAUCCCCCGGCGCCCGGCGGCUCGAGCCCGGGUAAGUGUAAAUUGUCUGCAUGCCGCCGGGCGCCAUGCCUGCAGGUCGACUCUAGAAAACAUG”, the binding signal in the test with PUM1 PUF domain R1-RVS is 3.69 log2 enrichment (interaction score); in the test with PUM1 PUF domain R1-RGS it was 2.53 log2 enrichment (interaction score); with PUM1 PUF domain R1-RRK it was 2.68 log2 enrichment (interaction score).

For the sequence “GGCUAGAACUAGUGGAUCCCCCGGCGCCCGGCGGCUCGAGCCCGGGUAAGUGUCAAUAGUCUGCAUGCCGCCGGGCGCCAUGCCUGCAGGUCGACUCUAGAAAACAUG”, the binding signal with PUM1 PUF domain R5-TSR is 5.55 log2 enrichment (interaction score); with PUM1 PUF domain R5-QQR it was 6.22 log2 enrichment (interaction score); in the test with PUM1 PUF domain R5-RKI, 3.24 log2 enrichment (interaction score); in the test with PUM1 PUF domain R5-RHG, 5.64 log2 enrichment (interaction score).

With “GGCUAGAACUAGUGGAUCCCCCGGCGCCCGGCGGCUCGAGCCCGGGUAAGUGUAAUUAGUCUGCAUGCCGCCGGGCGCCAUGCCUGCAGGUCGACUCUAGAAAACAUG”, the binding signal is 2.78 log2 enrichment (interaction score) in the test with PUM1 PUF domain R3-RVS, 4.8 log2 enrichment (interaction score) with PUM1 PUF domain R3-LSR and 2.26 log2 enrichment (interaction score) in the test with PUM1 PUF domain R3-LFA.

Consider “GGCUAGAACUAGUGGAUCCCCCGGCGCCCGGCGGCUCGAGCCCGGGUAAGCGUAAAUAGUCUGCAUGCCGCCGGGCGCCAUGCCUGCAGGUCGACUCUAGAAAACAUG”, for which the binding signal with PUM1 PUF domain R8-RHE is 3.02 log2 enrichment (interaction score).

For “GGCUAGAACUAGUGGAUCCCCCGGCGCCCGGCGGCUCGAGCCCGGGUAAGUUUAAAUAGUCUGCAUGCCGCCGGGCGCCAUGCCUGCAGGUCGACUCUAGAAAACAUG”, the binding signal in the test with PUM1 PUF domain R7-RML is 2.71 log2 enrichment (interaction score).

Take “GGCUAGAACUAGUGGAUCCCCCGGCGCCCGGCGGCUCGAGCCCGGGUAAGUGCAAAUAGUCUGCAUGCCGCCGGGCGCCAUGCCUGCAGGUCGACUCUAGAAAACAUG”: the binding signal with PUM1 PUF domain R6-GYR is 5.76 log2 enrichment (interaction score).

On to “GGCUAGAACUAGUGGAUCCCCCGGCGCCCGGCGGCUCGAGCCCGGGUAAGUGUUAAUAGUCUGCAUGCCGCCGGGCGCCAUGCCUGCAGGUCGACUCUAGAAAACAUG”, for which the binding signal in the test with PUM1 PUF domain R5-RHG was 5.88 log2 enrichment (interaction score); in the test with PUM1 PUF domain R5-PMG it was 3.73 log2 enrichment (interaction score).

For “GGCUAGAACUAGUGGAUCCCCCGGCGCCCGGCGGCUCGAGCCCGGGUAAGUGUAAAUCGUCUGCAUGCCGCCGGGCGCCAUGCCUGCAGGUCGACUCUAGAAAACAUG”, the results for the binding signal with PUM1 PUF domain R1-RVS, with PUM1 PUF domain R1-RGS and with PUM1 PUF domain R1-RRK were 4.31 log2 enrichment (interaction score), 2.68 log2 enrichment (interaction score) and 2.94 log2 enrichment (interaction score), respectively.

For the sequence “GGCUAGAACUAGUGGAUCCCCCGGCGCCCGGCGGCUCGAGCCCGGGUAAGUGUAAGUAGUCUGCAUGCCGCCGGGCGCCAUGCCUGCAGGUCGACUCUAGAAAACAUG”, the binding signal in the test with PUM1 PUF domain R3-LSR is 5.61 log2 enrichment (interaction score); in the test with PUM1 PUF domain R3-LFA it was 4.36 log2 enrichment (interaction score).
